# Experiments:
# Experiment in all cases: DAPPL (digital affinity profiling via proximity ligation, sequencing); 10 mM Tris-HCl pH 7.5, 50 mM NaCl, 1 mM DTT, 4% glycerol, room temperature, 30 min; GST-TFs on glutathione beads, 16-mer random dsDNA library, 0.1% formaldehyde crosslink after washing; high values mean tight binding
# FLI1 = target: T1, FLI1 (Homo sapiens, UniProt Q01543 1-452); conditions: protein: recombinant; tags: N-terminal GST; dsDNA, one strand shown
# T1 sequence: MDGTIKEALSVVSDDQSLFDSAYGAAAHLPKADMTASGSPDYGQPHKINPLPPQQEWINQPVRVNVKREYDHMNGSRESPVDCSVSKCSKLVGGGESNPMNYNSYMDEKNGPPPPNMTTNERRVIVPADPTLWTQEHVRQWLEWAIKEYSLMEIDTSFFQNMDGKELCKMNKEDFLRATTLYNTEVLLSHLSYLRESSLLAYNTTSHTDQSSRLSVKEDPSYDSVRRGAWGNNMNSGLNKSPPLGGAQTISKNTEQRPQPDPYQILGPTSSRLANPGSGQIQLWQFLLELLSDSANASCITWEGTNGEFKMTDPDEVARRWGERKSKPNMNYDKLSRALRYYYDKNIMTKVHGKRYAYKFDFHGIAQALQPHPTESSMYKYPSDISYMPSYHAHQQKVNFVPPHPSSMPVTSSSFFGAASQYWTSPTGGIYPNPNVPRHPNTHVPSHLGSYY
# Outline: (§1)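 Pools were built from human transcription factors expressed in yeast as GST fusions, captured on glutathione beads and DNA-barcoded, along with a tag-only sample. Incubation with 200 nmole of a 16-mer random double-stranded DNA library lasted 30 min at room temperature in Tris/NaCl/DTT/glycerol buffer, and was followed by washing, 0.1% formaldehyde crosslinking, proximity ligation, PCR amplification and Illumina NextSeq500 sequencing. Binding signal is the quotient of each hexamer's read frequency for a factor and its frequency for the tag-only sample.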
# ELK1 = target: T2, ELK1 (Homo sapiens, UniProt P19419 1-428); conditions: protein: recombinant; tags: N-terminal GST; dsDNA, one strand shown
# T2 sequence: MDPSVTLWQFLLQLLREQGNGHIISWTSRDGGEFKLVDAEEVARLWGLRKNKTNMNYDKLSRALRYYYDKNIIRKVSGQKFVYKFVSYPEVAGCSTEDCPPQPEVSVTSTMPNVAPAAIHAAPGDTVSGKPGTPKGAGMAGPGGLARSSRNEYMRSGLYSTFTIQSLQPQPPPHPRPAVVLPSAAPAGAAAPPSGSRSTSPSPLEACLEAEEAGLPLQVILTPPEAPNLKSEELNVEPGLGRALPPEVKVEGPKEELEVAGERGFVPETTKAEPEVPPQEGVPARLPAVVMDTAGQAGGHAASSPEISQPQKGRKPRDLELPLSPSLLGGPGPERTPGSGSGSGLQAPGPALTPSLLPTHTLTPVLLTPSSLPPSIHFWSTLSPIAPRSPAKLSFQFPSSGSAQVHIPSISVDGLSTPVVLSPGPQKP
# Outline: as §1
# GABPA = target: T3, GABPA (Homo sapiens, UniProt Q06546 1-454); conditions: protein: recombinant; tags: N-terminal GST; dsDNA, one strand shown
# T3 sequence: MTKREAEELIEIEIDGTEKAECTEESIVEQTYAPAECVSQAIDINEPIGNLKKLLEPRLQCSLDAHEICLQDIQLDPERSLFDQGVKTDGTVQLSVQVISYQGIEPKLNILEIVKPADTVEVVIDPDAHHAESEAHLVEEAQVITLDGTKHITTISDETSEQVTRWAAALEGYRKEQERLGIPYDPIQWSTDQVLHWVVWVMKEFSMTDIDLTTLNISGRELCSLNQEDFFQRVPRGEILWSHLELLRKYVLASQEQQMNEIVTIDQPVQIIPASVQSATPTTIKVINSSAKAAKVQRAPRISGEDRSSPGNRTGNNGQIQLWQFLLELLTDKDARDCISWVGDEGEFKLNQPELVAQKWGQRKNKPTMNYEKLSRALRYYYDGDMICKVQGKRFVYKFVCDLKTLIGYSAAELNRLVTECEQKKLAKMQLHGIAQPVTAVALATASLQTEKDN
# Outline: as §1
# ERG = target: T4, ERG (Homo sapiens, UniProt P11308 1-479); conditions: protein: recombinant; tags: N-terminal GST; dsDNA, one strand shown
# T4 sequence: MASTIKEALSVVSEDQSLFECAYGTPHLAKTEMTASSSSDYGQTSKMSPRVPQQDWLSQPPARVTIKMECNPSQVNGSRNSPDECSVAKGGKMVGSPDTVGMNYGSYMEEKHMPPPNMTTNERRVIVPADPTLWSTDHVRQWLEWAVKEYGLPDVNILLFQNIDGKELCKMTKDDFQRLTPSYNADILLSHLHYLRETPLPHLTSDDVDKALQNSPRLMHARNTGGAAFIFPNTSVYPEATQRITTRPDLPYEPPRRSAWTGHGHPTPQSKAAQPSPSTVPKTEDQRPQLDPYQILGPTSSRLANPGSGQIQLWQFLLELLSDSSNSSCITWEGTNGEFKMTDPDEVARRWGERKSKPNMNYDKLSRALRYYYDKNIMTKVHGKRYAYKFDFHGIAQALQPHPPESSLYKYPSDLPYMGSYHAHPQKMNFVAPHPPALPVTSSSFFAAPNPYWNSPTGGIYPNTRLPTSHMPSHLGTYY
# Outline: as §1
# ELF1 = ELF1 (Homo sapiens, UniProt P32519 1-619); conditions: protein: recombinant; tags: N-terminal GST; dsDNA, one strand shown
# Sequence of ELF1 (P32519 whole entry): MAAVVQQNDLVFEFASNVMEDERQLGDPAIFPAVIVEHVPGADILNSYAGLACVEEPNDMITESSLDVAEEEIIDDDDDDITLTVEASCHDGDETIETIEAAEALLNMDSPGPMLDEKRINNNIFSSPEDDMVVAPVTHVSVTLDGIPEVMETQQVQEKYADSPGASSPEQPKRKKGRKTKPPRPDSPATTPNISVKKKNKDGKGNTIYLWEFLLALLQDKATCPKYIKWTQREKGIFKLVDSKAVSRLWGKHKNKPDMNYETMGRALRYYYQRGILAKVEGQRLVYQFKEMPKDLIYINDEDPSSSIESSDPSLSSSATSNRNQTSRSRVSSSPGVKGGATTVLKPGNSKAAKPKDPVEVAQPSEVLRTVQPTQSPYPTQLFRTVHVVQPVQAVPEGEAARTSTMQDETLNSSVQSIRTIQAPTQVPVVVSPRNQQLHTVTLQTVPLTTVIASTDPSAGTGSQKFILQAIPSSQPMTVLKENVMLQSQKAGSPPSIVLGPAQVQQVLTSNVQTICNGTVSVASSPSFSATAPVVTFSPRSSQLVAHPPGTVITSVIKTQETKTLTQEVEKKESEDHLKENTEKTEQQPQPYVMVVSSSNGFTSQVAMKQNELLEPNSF
# Outline: as §1
# EHF = target: T5, EHF (Homo sapiens, UniProt Q9NZC4 1-300); conditions: protein: recombinant; tags: N-terminal GST; dsDNA, one strand shown
# T5 sequence: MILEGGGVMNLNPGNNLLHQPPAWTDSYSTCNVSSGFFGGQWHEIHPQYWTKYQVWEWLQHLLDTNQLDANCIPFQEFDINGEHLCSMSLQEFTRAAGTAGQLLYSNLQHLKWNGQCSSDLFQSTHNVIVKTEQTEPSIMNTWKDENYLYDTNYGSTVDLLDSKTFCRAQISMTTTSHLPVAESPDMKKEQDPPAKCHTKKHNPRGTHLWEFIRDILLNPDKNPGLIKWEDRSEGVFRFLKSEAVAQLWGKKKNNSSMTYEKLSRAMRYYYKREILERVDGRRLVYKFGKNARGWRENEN
# Outline: as §1
# SPI1 = SPI1 (Homo sapiens, UniProt P17947 1-270); conditions: protein: recombinant; tags: N-terminal GST; dsDNA, one strand shown
# Outline: as §1
# SPIB = SPIB (Homo sapiens, UniProt Q01892 1-262); conditions: protein: recombinant; tags: N-terminal GST; dsDNA, one strand shown
# Sequence of SPIB (Q01892 whole entry): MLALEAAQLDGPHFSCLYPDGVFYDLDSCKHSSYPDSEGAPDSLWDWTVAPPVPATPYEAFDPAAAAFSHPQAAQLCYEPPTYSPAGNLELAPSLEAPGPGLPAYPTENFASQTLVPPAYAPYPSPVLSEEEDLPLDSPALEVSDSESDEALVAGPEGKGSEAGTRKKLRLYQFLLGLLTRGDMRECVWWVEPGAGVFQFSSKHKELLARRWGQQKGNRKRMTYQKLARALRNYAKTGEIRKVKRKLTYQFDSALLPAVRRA
# Outline: as §1
# ELK3 = target: T6, ELK3 (Homo sapiens, UniProt P41970 1-407); conditions: protein: recombinant; tags: N-terminal GST; dsDNA, one strand shown
# T6 sequence: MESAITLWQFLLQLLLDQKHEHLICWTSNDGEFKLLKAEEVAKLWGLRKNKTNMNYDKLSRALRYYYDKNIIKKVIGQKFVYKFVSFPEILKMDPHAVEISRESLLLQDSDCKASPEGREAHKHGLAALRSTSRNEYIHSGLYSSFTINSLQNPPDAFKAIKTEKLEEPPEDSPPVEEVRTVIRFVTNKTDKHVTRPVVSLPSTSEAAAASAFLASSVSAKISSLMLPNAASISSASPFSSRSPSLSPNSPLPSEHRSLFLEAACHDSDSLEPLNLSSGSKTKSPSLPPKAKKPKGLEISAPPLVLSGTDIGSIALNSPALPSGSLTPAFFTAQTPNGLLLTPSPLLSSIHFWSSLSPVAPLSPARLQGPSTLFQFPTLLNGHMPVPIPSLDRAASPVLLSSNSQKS
# Outline: as §1
# FEV = target: T7, FEV (Homo sapiens, UniProt Q99581 1-238); conditions: protein: recombinant; tags: N-terminal GST; dsDNA, one strand shown
# T7 sequence: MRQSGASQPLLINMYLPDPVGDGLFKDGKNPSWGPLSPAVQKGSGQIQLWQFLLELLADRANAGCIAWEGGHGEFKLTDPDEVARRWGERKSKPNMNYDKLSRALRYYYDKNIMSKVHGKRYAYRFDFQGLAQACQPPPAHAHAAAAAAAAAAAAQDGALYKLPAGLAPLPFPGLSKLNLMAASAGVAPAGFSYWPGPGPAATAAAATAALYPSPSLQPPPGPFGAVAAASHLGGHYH
# Outline: as §1
# ETV5 = ETV5 (Homo sapiens, UniProt P41161 1-510); conditions: protein: recombinant; tags: N-terminal GST; dsDNA, one strand shown
# Sequence of ETV5 (P41161 whole entry): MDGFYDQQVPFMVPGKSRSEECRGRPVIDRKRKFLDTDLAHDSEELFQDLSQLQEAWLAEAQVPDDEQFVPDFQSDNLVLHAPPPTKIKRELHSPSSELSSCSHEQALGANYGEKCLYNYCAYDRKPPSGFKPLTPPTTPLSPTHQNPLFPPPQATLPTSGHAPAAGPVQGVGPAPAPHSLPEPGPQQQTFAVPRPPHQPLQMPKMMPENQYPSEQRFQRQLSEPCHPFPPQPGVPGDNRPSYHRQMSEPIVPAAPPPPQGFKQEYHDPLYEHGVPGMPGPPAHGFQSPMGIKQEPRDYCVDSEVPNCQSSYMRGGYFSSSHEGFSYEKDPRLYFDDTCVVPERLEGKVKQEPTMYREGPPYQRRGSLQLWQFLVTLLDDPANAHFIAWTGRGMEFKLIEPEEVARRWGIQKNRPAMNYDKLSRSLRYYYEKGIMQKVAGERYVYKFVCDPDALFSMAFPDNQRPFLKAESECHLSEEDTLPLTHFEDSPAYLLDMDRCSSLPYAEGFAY
# Outline: as §1
# HSF1 = HSF1 (Homo sapiens, UniProt Q00613 1-529); conditions: protein: recombinant; tags: N-terminal GST; chain copies: 3; dsDNA, one strand shown
# Sequence of HSF1 (Q00613 whole entry): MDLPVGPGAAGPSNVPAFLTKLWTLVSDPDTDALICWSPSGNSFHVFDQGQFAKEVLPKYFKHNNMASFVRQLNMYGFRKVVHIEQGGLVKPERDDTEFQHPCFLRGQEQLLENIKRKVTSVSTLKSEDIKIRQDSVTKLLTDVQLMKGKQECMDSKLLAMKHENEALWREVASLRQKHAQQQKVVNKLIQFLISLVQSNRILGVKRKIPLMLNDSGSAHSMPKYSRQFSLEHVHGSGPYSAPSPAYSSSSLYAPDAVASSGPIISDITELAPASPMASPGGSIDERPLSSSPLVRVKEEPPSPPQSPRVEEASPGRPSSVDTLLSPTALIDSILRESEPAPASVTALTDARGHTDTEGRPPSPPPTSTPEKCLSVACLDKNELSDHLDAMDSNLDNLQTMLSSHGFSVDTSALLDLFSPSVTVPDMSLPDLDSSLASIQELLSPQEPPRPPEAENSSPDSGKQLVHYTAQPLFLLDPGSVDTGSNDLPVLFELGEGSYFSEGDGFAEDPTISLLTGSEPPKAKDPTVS
# Outline: as §1
# SPIC = target: T8, SPIC (Homo sapiens, UniProt Q8N5J4 1-248); conditions: protein: recombinant; tags: N-terminal GST; dsDNA, one strand shown
# T8 sequence: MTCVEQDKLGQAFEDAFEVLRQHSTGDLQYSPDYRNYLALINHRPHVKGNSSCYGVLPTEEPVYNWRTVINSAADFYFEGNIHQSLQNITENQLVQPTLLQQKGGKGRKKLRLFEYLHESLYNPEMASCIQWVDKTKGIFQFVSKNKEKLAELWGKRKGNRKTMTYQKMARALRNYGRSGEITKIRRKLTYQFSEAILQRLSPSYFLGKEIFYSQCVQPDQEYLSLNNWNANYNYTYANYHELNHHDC
# Outline: as §1
# ELF4 = ELF4 (Homo sapiens, UniProt Q99607 1-663); conditions: protein: recombinant; tags: N-terminal GST; dsDNA, one strand shown
# Sequence of ELF4 (Q99607 whole entry): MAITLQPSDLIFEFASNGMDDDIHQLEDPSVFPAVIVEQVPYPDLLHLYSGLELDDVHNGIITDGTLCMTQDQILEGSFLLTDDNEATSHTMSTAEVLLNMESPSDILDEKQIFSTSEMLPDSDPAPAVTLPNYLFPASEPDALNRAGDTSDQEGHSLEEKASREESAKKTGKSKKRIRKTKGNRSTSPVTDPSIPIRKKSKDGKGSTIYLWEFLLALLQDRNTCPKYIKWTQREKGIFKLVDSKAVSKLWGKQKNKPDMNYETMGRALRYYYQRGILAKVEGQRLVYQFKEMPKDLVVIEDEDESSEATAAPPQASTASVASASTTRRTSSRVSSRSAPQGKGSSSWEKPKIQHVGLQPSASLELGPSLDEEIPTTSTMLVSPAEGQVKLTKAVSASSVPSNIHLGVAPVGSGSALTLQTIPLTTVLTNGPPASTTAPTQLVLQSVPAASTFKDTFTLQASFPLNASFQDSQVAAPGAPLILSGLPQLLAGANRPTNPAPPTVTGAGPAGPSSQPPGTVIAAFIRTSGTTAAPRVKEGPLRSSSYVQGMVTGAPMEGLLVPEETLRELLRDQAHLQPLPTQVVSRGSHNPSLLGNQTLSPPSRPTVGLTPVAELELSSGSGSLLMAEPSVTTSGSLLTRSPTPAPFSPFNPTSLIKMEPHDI
# Outline: as §1
# ELK4 = target: T9, ELK4 (Homo sapiens, UniProt P28324-2 1-405); conditions: protein: recombinant; tags: N-terminal GST; dsDNA, one strand shown
# T9 sequence: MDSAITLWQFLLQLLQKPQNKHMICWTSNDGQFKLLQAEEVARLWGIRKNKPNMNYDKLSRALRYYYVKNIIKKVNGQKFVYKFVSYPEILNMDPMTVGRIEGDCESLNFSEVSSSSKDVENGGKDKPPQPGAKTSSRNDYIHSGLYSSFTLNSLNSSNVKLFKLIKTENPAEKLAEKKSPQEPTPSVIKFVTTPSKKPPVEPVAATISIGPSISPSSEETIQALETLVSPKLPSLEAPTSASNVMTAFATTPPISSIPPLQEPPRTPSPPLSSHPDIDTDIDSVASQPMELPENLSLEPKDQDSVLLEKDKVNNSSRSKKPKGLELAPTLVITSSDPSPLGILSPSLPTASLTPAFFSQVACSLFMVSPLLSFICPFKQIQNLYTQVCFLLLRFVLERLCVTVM
# Outline: as §1
# ETV2 = target: T10, ETV2 (Homo sapiens, UniProt O00321 1-342); conditions: protein: recombinant; tags: N-terminal GST; dsDNA, one strand shown
# T10 sequence: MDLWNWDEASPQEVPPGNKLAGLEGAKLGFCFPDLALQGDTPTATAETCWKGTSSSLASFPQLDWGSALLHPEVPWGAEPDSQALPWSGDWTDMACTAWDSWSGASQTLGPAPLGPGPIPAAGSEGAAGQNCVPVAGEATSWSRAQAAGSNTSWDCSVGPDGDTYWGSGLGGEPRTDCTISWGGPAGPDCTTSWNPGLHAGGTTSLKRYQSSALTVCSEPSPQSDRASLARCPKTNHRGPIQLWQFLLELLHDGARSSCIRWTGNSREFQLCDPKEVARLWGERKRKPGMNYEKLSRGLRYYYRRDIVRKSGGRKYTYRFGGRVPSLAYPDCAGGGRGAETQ
# Outline: as §1
# ELF3 = target: T11, ELF3 (Homo sapiens, UniProt P78545 1-371); conditions: protein: recombinant; tags: N-terminal GST; dsDNA, one strand shown
# T11 sequence: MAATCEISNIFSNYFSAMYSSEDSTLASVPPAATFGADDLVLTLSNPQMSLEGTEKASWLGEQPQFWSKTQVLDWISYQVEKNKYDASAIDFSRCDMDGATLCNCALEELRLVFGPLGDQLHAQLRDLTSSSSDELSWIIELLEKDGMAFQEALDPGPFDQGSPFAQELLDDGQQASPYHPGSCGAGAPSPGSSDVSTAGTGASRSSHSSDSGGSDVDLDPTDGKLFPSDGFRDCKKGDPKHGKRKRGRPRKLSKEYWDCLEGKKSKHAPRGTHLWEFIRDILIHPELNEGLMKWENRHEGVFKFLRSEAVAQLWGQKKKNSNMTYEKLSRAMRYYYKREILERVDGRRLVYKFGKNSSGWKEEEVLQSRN
# Outline: as §1
# CRX = CRX (Homo sapiens, UniProt O43186 1-299); conditions: protein: recombinant; tags: N-terminal GST; dsDNA, one strand shown
# Sequence of CRX (O43186 whole entry): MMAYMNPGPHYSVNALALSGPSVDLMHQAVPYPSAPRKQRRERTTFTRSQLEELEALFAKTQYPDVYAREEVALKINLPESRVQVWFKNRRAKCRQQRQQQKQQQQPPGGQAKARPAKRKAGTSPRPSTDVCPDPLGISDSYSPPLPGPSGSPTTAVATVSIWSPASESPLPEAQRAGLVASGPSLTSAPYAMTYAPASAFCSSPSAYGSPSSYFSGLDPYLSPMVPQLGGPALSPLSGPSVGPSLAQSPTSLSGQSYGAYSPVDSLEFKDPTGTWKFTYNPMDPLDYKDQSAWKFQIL
# Outline: as §1
# ETV1 = ETV1 (Homo sapiens, UniProt P50549 1-477); conditions: protein: recombinant; tags: N-terminal GST; dsDNA, one strand shown
# Sequence of ETV1 (P50549 whole entry): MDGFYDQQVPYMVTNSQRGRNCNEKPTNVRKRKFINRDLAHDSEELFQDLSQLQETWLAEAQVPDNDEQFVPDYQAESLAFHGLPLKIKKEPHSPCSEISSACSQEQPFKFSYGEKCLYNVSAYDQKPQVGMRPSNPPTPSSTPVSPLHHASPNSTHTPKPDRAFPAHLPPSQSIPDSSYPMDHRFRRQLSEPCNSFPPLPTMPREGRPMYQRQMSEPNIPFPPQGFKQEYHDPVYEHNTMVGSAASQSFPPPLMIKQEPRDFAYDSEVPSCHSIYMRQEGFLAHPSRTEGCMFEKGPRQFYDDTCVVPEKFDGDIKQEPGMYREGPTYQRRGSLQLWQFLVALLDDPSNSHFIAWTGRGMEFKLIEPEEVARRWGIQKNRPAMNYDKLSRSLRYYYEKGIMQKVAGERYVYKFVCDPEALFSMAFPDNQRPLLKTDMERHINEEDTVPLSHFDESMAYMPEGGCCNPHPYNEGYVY
# Outline: as §1
sequence,measurement,setting,value
GAACTT,binding signal,FLI1,"1.68 fold enrichment (6-mer frequency, TF over GST control)"
same,binding signal,ELK1,"1.65 fold enrichment (6-mer frequency, TF over GST control)"
same,binding signal,GABPA,"1.62 fold enrichment (6-mer frequency, TF over GST control)"
same,binding signal,ERG,"1.58 fold enrichment (6-mer frequency, TF over GST control)"
same,binding signal,ELF1,"1.7 fold enrichment (6-mer frequency, TF over GST control)"
same,binding signal,EHF,"1.59 fold enrichment (6-mer frequency, TF over GST control)"
same,binding signal,SPI1,"1.74 fold enrichment (6-mer frequency, TF over GST control)"
same,binding signal,SPIB,"1.69 fold enrichment (6-mer frequency, TF over GST control)"
same,binding signal,ELK3,"1.7 fold enrichment (6-mer frequency, TF over GST control)"
same,binding signal,FEV,"1.72 fold enrichment (6-mer frequency, TF over GST control)"
same,binding signal,ETV5,"1.66 fold enrichment (6-mer frequency, TF over GST control)"
same,binding signal,HSF1,"2.03 fold enrichment (6-mer frequency, TF over GST control)"
same,binding signal,SPIC,"1.71 fold enrichment (6-mer frequency, TF over GST control)"
same,binding signal,ELF4,"1.52 fold enrichment (6-mer frequency, TF over GST control)"
same,binding signal,ELK4,"1.48 fold enrichment (6-mer frequency, TF over GST control)"
same,binding signal,ETV2,"1.44 fold enrichment (6-mer frequency, TF over GST control)"
same,binding signal,ELF3,"1.5 fold enrichment (6-mer frequency, TF over GST control)"
same,binding signal,CRX,"1.32 fold enrichment (6-mer frequency, TF over GST control)"
same,binding signal,ETV1,"1.68 fold enrichment (6-mer frequency, TF over GST control)"

# Source: article PMC7862700, “An all-to-all approach to the identification of sequence-specific readers for epigenetic DNA modifications on cytosine”
